Experimental data reported in PubChem BioAssay AID841 (Emory University Molecular Libraries Screening Center, 2007).
The campaign covered roughly 140,000 compounds. About 2,100 (1.5%) were called active. Cut-off read from the data, not from the text of the source: active = protection mostly above about 24% (no sharp cut-off); inactive = mostly below about 26%. The full list was thinned out, with actives kept by preference.

Assay: compounds protecting cells from measles virus cytopathic effect, primary screen, measles RdRp inhibitor project, single point, MLSMR library, absorbance (AID 841)
Settings: Measles virus-infected cells, CPE protection, at 4 µM, stronger effect = higher value

Row | SMILES | protection (pct of control)
1 | CCCCOc1ccc(NC(=O)[C@@H]2CCCN2C(=O)C2CCN(S(=O)(=O)c3ccc(C)cc3)CC2)cc1 | 12.8% (inactive)
2 | CCCCN=C(N)/C(C(=O)OCC)=C(\O)c1ccc(OC)cc1 | 6.3% (inactive)
3 | CC(Oc1ccccc1F)C(=O)NN (configuration not stated) | 17.6% (inactive)
4 | Cc1ccc(-c2cc(C(=O)N/N=C/C=C/c3ccccc3)n[nH]2)o1 | 25.7% (inactive)
5 | Cc1ccc(Cn2ccc(NC(=O)c3cc(C(C)C)on3)n2)cc1 | 10.8% (inactive)
6 | CCCN(CCC)c1c([N+](=O)[O-])c(=O)oc2ccccc12 | 2.94% (inactive)
7 | CC(C)C(=O)Nc1ccc(C(=O)NNC(=O)c2cccs2)cc1 | 6.3% (inactive)
8 | CCCCC(=O)N(c1ccc(OC)cc1)C1C=CS(=O)(=O)C1 (configuration not stated) | 43.6% (active)
9 | Cc1cc(C)c(S(=O)(=O)N2C=CC(C(F)(F)F)=NCC2)c(C)c1 | 30.8% (active)
10 | Cc1nn(Cc2ccc(Cl)cc2)c(Cl)c1/C=N/NC(=O)c1cccnc1 | 11.1% (inactive)
11 | Cc1cccc(CSc2nnc(Cn3c(=O)sc4ccccc43)n2C)c1 | 11.3% (inactive)
12 | COc1cc(OC)c(C(=O)Nc2ccccc2-c2ccccc2)cc1OC | 39.7% (inactive)
13 | COC(=O)C(C)Oc1ccc2c(-c3cccc([N+](=O)[O-])c3)cc(=O)oc2c1 (configuration not stated) | 4.97% (inactive)
14 | O=C(Nc1ccn(Cc2ccccc2)n1)c1n[nH]c([N+](=O)[O-])c1Cl | 4.93% (inactive)
15 | COC(=O)C1=CN(C)C=C(C(=O)OC)C1c1ccc(Cl)cc1Cl | 4.66% (inactive)
16 | CCCCN1C(=O)CCC(C(=O)O)C1c1ccc(OC)cc1 (configuration not stated) | 18.6% (inactive)
17 | COC(=O)[C@H](C)[C@H]1C[C@]1(C)[C@H](NC(=O)OCc1ccccc1)c1ccccc1 | 3.04% (inactive)
18 | CC(=O)Nc1ccc(S(=O)(=O)NC2(C(F)(F)F)C(=O)Nc3c2c(=O)[nH]c(=O)n3Cc2ccccc2)cc1 (configuration not stated) | 10.5% (inactive)
19 | CC(C)(C)NC(=O)CN(Cc1cccs1)C(=O)CNS(=O)(=O)c1ccccc1 | 4.11% (inactive)
20 | CO/N=C(\N)c1ccc([N+](=O)[O-])cc1 | 2.5% (inactive)
21 | Cn1cnc(C(F)(F)F)c1-c1ccc([N+](=O)[O-])cc1 | 14.3% (inactive)

Row | SMILES | protection (pct of control)
22 | CC1(C)CC(=O)C2=C(C1)Nc1cc(C(=O)c3ccccc3)ccc1NC2c1ccccn1 (configuration not stated) | 2.11% (inactive)
23 | Cc1ccc(C)c(OCC(=O)N2CCN(C(=O)c3ccco3)CC2)c1 | 10.9% (inactive)
24 | CCOc1ccc(S(=O)(=O)n2ccnc2)c2ccccc12 | 40.7% (active)
25 | Cc1nn(C)cc1CNC(=O)Nc1ccc(Cl)cc1 | 8.21% (inactive)
26 | Cc1ccc(SCCC(=O)OCC(=O)Nc2ncc(Cl)cc2Cl)cc1 | 25.6% (inactive)
27 | CCN(CC)S(=O)(=O)c1ccc(C)c(NC(=O)COc2ccc(Br)cc2Cl)c1 | 52.8% (active)
28 | CCOCC(=O)Nc1sc2c(c1C(=O)OCC)CCCC2 | 7.18% (inactive)
29 | O=C(CN1CCCCCC1)N1c2ccccc2Sc2ccc(C(F)(F)F)cc21 | 27.8% (active)
30 | Cc1cc(NC(=O)CSc2nnc(-c3ccc(Cl)s3)o2)no1 | 86.1% (active)
31 | CC(=O)N1CCN(CCN=CC2=C(O)CC(C)(C)CC2=O)CC1 | 2.75% (inactive)
32 | COc1ccccc1NC(=O)CSc1nnc(Cc2cccn2C)n1-c1ccc(F)cc1 | 15.6% (inactive)
33 | COC(=O)c1ccc(C(=O)OC)c(NC(=S)N2CCN(c3ccc(F)cc3)CC2)c1 | 54.6% (active)
34 | COc1cc(/C=N/n2c(C)n[nH]c2=S)ccc1OCc1ccccc1 | 79.2% (active)
35 | Cc1cc(=O)oc2ccc(OCC(=O)O)cc12 | 16.4% (inactive)
36 | COC(=O)c1sc(N)c(C(=O)OC)c1COC(=O)CNS(=O)(=O)c1ccc(C)cc1 | 12.3% (inactive)
37 | Cn1c2c(c(=O)n(C)c1=O)[C@@H]1c3c(ccc4ccccc34)OC[C@@H]1CO2 | 38.9% (active)
38 | Fc1c(F)c(C(F)(F)F)c(F)c(F)c1N1CCN(c2ccc3nnc(C(F)(F)F)n3n2)CC1 | 52.3% (active)
39 | CCn1c(C(C)NC(=O)c2ccc(C)cc2)n[nH]c1=S (configuration not stated) | 13.2% (inactive)
40 | O=C(CSc1nnc(-c2ccncc2)o1)NCc1ccc(Cl)cc1 | 5.59% (inactive)
41 | CN(C)/N=C/c1cc(Cl)cc([N+](=O)[O-])c1O | 21.7% (inactive)
42 | CCCSc1nc2c(c(=O)n(C)c(=O)n2C)n1Cc1ccc(C)cc1 | 16.6% (inactive)

Row | SMILES | protection (pct of control)
43 | CCC(=O)Nc1sc(C(=O)N2CCCCC2)c(C)c1C#N | 34.3% (active)
44 | COc1ccc(Cl)cc1NC(=O)[C@@H]1CCCN1C(=O)c1cccs1 | 6.26% (inactive)
45 | COc1ccc([C@H]2[C@H](C(C)=O)N3N=Cc4ccccc4C3C23C(=O)OC(C)(C)OC3=O)cc1 (some centres not stated) | 9.43% (inactive)
46 | CC1(C)CC(=O)C(C=NCc2cccnc2)=C(O)C1 | 2.03% (inactive)
47 | CC1(C)C(C=C(Cl)Cl)C1C(=O)N(Cc1ccc(Cl)cc1)C1CCS(=O)(=O)C1 (configuration not stated) | 9.24% (inactive)
48 | CCCCCOC(=O)NCCOC(=O)Nc1ccc(C(=O)OCC)cc1 | 3.01% (inactive)
49 | Cc1ccccc1Cn1nc(C)c(NC(=O)C(F)(F)F)c1C | 2.3% (inactive)
50 | CC(=O)Nc1ccc(C(=O)CSc2nnc(Cc3ccccc3)o2)cc1 | 5.61% (inactive)
51 | C=CCn1c(-c2ccc3[nH]c(C)c(C)c3c2)n[nH]c1=S | 41.1% (active)
52 | COC(=O)c1c(NC(=O)CN2CCN(S(=O)(=O)c3ccccc3[N+](=O)[O-])CC2)sc2c1CCC(C)C2 (configuration not stated) | 1.76% (inactive)
53 | Cc1cccc(NC(=O)COc2ccc(Br)cc2C)n1 | 6.52% (inactive)
54 | COc1ccc(S(=O)(=O)Nc2ccc(F)cc2)c(C)c1C | 62% (active)
55 | CCCCCC(=O)Nc1ccc(C(=O)N/N=C/c2ccc([N+](=O)[O-])cc2)cc1 | 25.1% (inactive)
56 | COC(=O)c1sc(NC(=O)c2csc3c2CCCC3)nc1C | 49.9% (active)
57 | O=C(CN1CCCCC1)N1c2ccccc2Sc2ccc(C(F)(F)F)cc21 | 5.95% (inactive)
58 | CCC1S/C(=N/N=C/c2ccco2)NC1=O (configuration not stated) | 7.36% (inactive)
59 | Cc1cc(C)nc(SC2CCCCC2NS(=O)(=O)c2ccc(Cl)cc2)n1 (configuration not stated) | 24.5% (inactive)
60 | Cc1cccc(C(=O)NC(=S)N2CCN(c3ccc([N+](=O)[O-])cc3)CC2)c1 | 6.39% (inactive)
61 | Cc1cc(C)cc(OCC(=O)NNC(=O)CCN2C(=O)c3ccccc3C2=O)c1 | 9.19% (inactive)
62 | CCOC(=O)c1c(NC(=O)c2ccc(Br)o2)sc2c1CCCC2 | 27.8% (active)
